# The full list was thinned out, with hits kept by preference.
# Pf Dd2 inh: blocks in vitro growth of P. falciparum Dd2 | P. falciparum Dd2 growth, SYBR Green, 72 h | Potency, µM (top dose mostly 28.9 µM), hits mostly inhibitors | 120,000 compounds, 4.3% hits; active means well fitted inhibition curve with a large enough effect; further: nearly all actives have a fitted effect of over 65% in size
#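 Readout: SYBR Green fluorescence, 485 nm excitation, 535 nm emission, after ~16 h lysis at 37C. Before that, Dd2-infected red cells (2.5% hematocrit) grew 72 h with compound, 29 uM top final concentration.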
# Hits are given with their value; i = inactive; [ ] = another dose, or the depositor's remark.
SMILES,Pf Dd2 inh
Cc1ccc2c(CC(=O)Nc3cccc(C(F)(F)F)c3)coc2c1,i
COc1ccccc1N1CCN(C(=O)CN2C(=O)NC3(CCC(C)CC3)C2=O)CC1 (configuration not stated),i
CCc1ccc(CNC(=O)c2cc(-c3ccc(Cl)s3)nc3ccccc23)cc1,i
CCC(=O)N1Cc2ccccc2CC2(CCCN2Cc2cccnc2)C1 (configuration not stated),i
Cn1cc(C2CCN(C(=O)c3sc(Cl)c(Cl)c3Cl)CC2)c2ccccc21,7.94µM
Cn1ccnc1CN[C@@H]1CO[C@H](CNC(=O)N2CCOCC2)[C@H]1O,i
COCCNc1nc2cc(-c3nc(-c4cccnn4)no3)ccc2n1C,6.31µM
CCCCN(CCCC)CCNC(=O)c1cn(CC)c2ccc(S(=O)(=O)N3CCc4ccccc4C3)cc2c1=O,i
O=C(Cn1nc2c(cc1=O)CCCCC2)N1CCN(Cc2ccc3c(c2)OCO3)CC1,i
Cc1ccc(Nc2sc(C(=O)c3ccccc3)c(N)c2S(=O)(=O)c2ccccc2)c(C)c1,10µM
CCN(CC)Cc1cnc2c(C(=O)N[C@H](C(N)=O)C(C)C)cnn2c1,i
Cc1ccc(C)c(N2CCN(C(=O)c3ccc4c(=O)n(CCc5ccccc5)c(=O)[nH]c4c3)CC2)c1,i
CCc1nc(-c2c3n(c(=O)n(CC(=O)Nc4c(C)cccc4C)c2=O)CCCCC3)no1,i
O=C(CC1CCCN(c2cnn(CC3CC3)c(=O)c2)C1)NCc1ccncc1 (configuration not stated),i
CC(=O)N1CCc2c(sc3c2c(=O)n(-c2cc(Cl)ccc2C)c(=O)n3Cc2ccccc2F)C1,10µM
COc1ccc(-c2nc(S(=O)(=O)c3ccccc3)c(N3CCC(C)CC3)o2)cc1,i
Cc1noc(C)c1CC(=O)NCC1CCN(c2cc(-c3ccccc3)[nH]n2)CC1,i
O=C(N1CCCCC1)N1CCN([S+](=O)([O-])c2ccc(Cl)nc2)C(=O)C1,i
CN(Cc1cc(-c2cccs2)n[nH]1)C[C@@H]1CCCN2CCCC[C@H]12,7.08µM
O=C(C1CCC(=O)N(C2CCCC2)C1)N1CC(OCc2ccccc2F)C1 (configuration not stated),i
O=C(NC1CCN(c2cc(-c3ccc(F)cc3)[nH]n2)C1)c1cccc(F)c1 (configuration not stated),i
CN(CCC1CCOCC1)Cc1ccccc1OCC(O)CN1CCSCC1 (configuration not stated),i
Cc1ccc(Nc2sc(C(=O)c3ccccc3)c(N)c2C(=O)NC(C)C)cc1,i
OC1CCN(c2cc(C3CC(Nc4ncnc5sccc45)C3)ncn2)C1 (configuration not stated),i
COc1cccc(N2C(=O)NC(=NC3CCCC3)C23CCN(C(=O)c2ccccc2)C3)c1 (configuration not stated),i
SMILES,Pf Dd2 inh
CN(Cc1ccc(F)cc1)c1ccc2ncc(Nc3ccnc(N4CCOCC4)c3)n2n1,3.98µM
Cc1ccccc1Cn1cc(-c2ccncc2)cc1C(=O)N(C)Cc1ccco1,3.5µM
Cc1ccc(CNC(=O)C2Cn3cccc3C(=O)N2CC(C)C)o1 (configuration not stated),i
CN1CCCC(CN(CCc2ccccc2)C(=O)c2cc[n+]([O-])cc2)C1 (configuration not stated),i
Cc1nc2c(c(-c3ccc(Cl)cc3)n1)CCN(C(=O)c1ccccc1)CC2,i
Cc1cc(CN2CCC3(CC2)CC(=O)c2ccc(Cl)cc2O3)no1,i
COC[C@@H]1CN(C(=O)Cc2c(F)cccc2Cl)C[C@H]1C(N)=O,i
CC1(C(=O)O)CCN(C(=O)c2cccc(Cl)c2)CC1,i
FC(F)(F)c1ccc(-c2noc(-c3ncn4c3COC(c3ccccc3Cl)C4)n2)cc1 (configuration not stated),i
O=c1oc2c3c(ccc2c2ccccc12)OCN(Cc1ccc(Cl)cc1)C3,10µM
CCOC(=O)C1=C(C)N=C2SC=C(CC(=O)N3CCCC3)N2C1c1cccc(F)c1 (configuration not stated),i
COc1ccc(-c2nn(-c3ccccc3)cc2CN2CCC(C#N)CC2)c(F)c1,11.2µM
O=C(CC1=CCNCC1)N(Cc1ccccn1)CC1CCCO1 (configuration not stated),i
Cc1nc2scc(CC(=O)NCC(C)C)n2c(=O)c1-c1cc(C)n(-c2ccc(C(C)C)cc2)n1,i
CCC1=C(C(=O)OC)C(c2ccccc2)N2C(CC(=O)NCc3cccc(F)c3)=CSC2=N1 (configuration not stated),3.98µM
COc1ccc(C2(C(=O)N3CCC(Cc4nc(-c5ccc(F)cc5)no4)CC3)CC2)cc1,i
Cc1noc(C)c1[S+](=O)([O-])N1CCn2c(nnc2-c2ccncc2)C1,i
Cc1ccc(S(=O)(=O)c2cn(Cc3cccc(C)c3)c3cc4c(cc3c2=O)OCO4)cc1,i
Cc1cc(C)cc(-n2c(SCC(=O)Nc3ccc4c(c3)OCO4)nc3c([nH]c4ccccc43)c2=O)c1,i
CCc1ccccc1NC(=O)CSc1nc(-c2ccccc2OC)nc2c1Cc1c(CO)cnc(C)c1O2,i
CCN(CC)Cc1ccc2c(c1)CN(C(=O)c1ccsc1)CCO2,i
CC(C)C(=O)N1CCN(c2nc3c(s2)CC(C(=O)Nc2ccc(Cl)cc2)CC3)CC1 (configuration not stated),i
COCC1CN(C)CC12CCN(Cc1ccncc1F)CC2 (configuration not stated),i
COC1CCC12CCN(C(=O)c1ccc(C#N)cc1)CC2 (configuration not stated),i
O=C(Nc1cc(Cl)cc(Cl)c1)c1ccc(F)c(S(=O)(=O)N2CCCC2)c1,i
SMILES,Pf Dd2 inh
COc1cccc(N2C(=O)NC(=NC3CCCCC3)C23CCCN(C(=O)c2ccccc2)C3)c1 (configuration not stated),i
CNC(=O)[C@@H]1CN(C(=O)c2ccc(Cl)cc2)C[C@H]1CO,i
COc1cccc(NC(=O)Cn2c(=O)n(-c3ccccc3)c(=O)c3c4c(sc32)CCCC4)c1,i
Cc1ccc2oc(C(=O)N3CCC(c4nc5ccccc5s4)CC3)c(C)c2c1,i
O=C(N[C@@H]1COCC[C@@H]1OCc1ccccn1)c1n[nH]c2c1CCC2,i
Cc1noc(C)c1CC(=O)N1C[C@@H](CO)[C@H](c2ccccn2)C1,i
CC(C)N1C(=O)C2(CCCC2)C1C(=O)N1CCN(C2CCCCC2)CC1 (configuration not stated),10µM
OCc1ccc(CN2C[C@H](O)C[C@H]2c2nc(-c3ccc(OC(F)(F)F)cc3)no2)o1,i
CCOc1ccc(NC(=O)CCn2cnc3onc(-c4ccc(F)cc4)c3c2=O)cc1,i
COC(=O)[C@@H]1Cc2c([nH]c3ccccc23)[C@H]2C[C@@H](NCCN(C)C)C[C@@H](c3cccc(Cl)c3)N21,2.82µM
Cc1ccc(CNC(=O)CN2C(=O)C3(SCC(=O)N3c3ccc(F)cc3)c3ccccc32)cc1 (configuration not stated),i
CC1(C)C[C@H](NC(=O)c2ccccc2)[C@@]2(CCC(=O)NCCN3CCOCC3)CC[C@](C)(O)C[C@@H]12,i
CCN(CC)Cc1cnc2c(C(=O)N3CCCC(CCCO)C3)cnn2c1 (configuration not stated),i
Cn1nccc1C(=O)N1CCC(Oc2nccnc2N2CCOCC2)C1 (configuration not stated),i
Cc1ccccc1-c1cnc2[nH]cc(CC(=O)NCc3cccnc3)c2c1,i
CN1[C@@H](CCC(=O)NCc2cccnc2)CNC(=O)[C@@H]2[C@H]1CCN2C1CCCCC1,i
COCCn1ncc(N2CCCC(CC(=O)N(C)CCc3ccccn3)C2)cc1=O (configuration not stated),i
O=C(NC1CCN(c2cc(-c3ccc(F)cc3)[nH]n2)CC1)c1ccc2c(c1)OCO2,i

# Compound activity: PubChem, National Center for Advancing Translational Sciences (NCATS)
